# Source: PubChem (several laboratories)
# H9c2 protect: cardioprotection against H2O2-induced cell death, primary screen, uHTS, H9c2 cells, ATPLite luminescence. H9c2 cardiomyocytes, H2O2 injury protection, 2 h. protection from H2O2 cell death, % at 20 µM. 360,000 compounds, 0.63% hits. AID 588492, 2011;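 active = compounds giving at least 50% protection of heart cells from peroxide-induced death in the single-dose screen, raw or plate-pattern-corrected value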;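 also: 0% = DMSO wells with peroxide and 100% = DMSO wells without peroxide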
# ALR inh: inhibitors of human ALR sulfhydryl oxidase, primary screen, biochemical, H2O2 detection, HRP-luminol luminescence, single point; FAD-linked sulfhydryl oxidase ALR (Homo sapiens), P55789; purified ALR, DTT oxidation; inhibition, % (no concentration beside the values); 290,000 compounds, 3.8% hits; AID 485317, 2010;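 active = mean replicate inhibition above about 79%, with every replicate also reaching it, limit read from the data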
# Target sequence (P55789 whole entry, looked up): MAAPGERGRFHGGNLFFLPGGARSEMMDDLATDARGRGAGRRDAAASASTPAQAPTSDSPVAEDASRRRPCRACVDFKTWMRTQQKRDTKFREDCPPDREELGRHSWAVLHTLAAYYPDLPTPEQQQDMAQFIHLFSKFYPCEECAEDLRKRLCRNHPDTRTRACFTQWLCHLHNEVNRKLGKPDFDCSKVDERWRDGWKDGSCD
# PHOSPHO1 block: PubChem AID 1565; inhibition, % at 13.3 µM; recombinant PHOSPHO1, absorbance phosphatase assay; 290,000 compounds, 1.1% hits; Phosphoethanolamine/phosphocholine phosphatase (Homo sapiens), Q8TCT1; in the data active = inhibition above about 60%
# Target sequence (Q8TCT1 whole entry, looked up): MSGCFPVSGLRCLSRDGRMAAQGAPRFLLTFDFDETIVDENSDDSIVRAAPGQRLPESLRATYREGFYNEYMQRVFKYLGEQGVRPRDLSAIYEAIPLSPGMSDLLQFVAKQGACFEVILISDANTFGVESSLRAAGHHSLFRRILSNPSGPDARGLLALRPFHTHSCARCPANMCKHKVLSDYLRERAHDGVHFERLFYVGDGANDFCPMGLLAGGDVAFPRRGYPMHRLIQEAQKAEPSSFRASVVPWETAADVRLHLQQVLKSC
# PfGluPho inh: PfG6PD enzyme inhibitors, primary screen, biochemical, fluorescence intensity, uHTS; inhibition, % at 20 µM; glucose-6-phosphate dehydrogenase-6-phosphogluconolactonase (Plasmodium falciparum 3D7); AID 504690, 2011; PfGluPho enzyme, NADPH resazurin-diaphorase fluorescence; 350,000 compounds, 0.78% hits;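 active = inhibition reaching at least a set limit at 20 µM in the primary screen, cut at about 59% in these data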;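 also: 0% = DMSO wells with substrate and 100% = DMSO wells lacking glucose-6-phosphate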
# PfM18AAP inh: PfM18AAP inhibitors, malaria aminopeptidase, primary screen, biochemical, QFRET, recombinant enzyme | AID 1822, 2009 | M18 aspartyl aminopeptidase (Plasmodium falciparum 3D7) | inhibition, % at 7.35 µM | H-Glu-NHMec fluorogenic cleavage | 290,000 compounds, 1.2% hits;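 active = inhibition above the campaign mean inhibition over all tested compounds plus 3 SD, cut at about 28% in these data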;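 also: 0% = plate median of test compound wells and 100% = 2 mM ZnCl2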
# The depositor's hits bear a star; nt = not tested or not shown. Shown are actives, neighbours in structure and some others; about 5.6% of the full set was active somewhere.
SMILES,H9c2 protect,ALR inh,PHOSPHO1 block,PfGluPho inh,PfM18AAP inh
COc1ccc(CCNC(=S)N2CCN(S(=O)(=O)c3ccccc3F)CC2)cc1,-6,0,19,19,1
Cc1ccc(-c2nc3c4ccccc4ccn3c2Cc2ccsc2)cc1,-1,nt,nt,nt,nt
CC[n+]1ccc(C[n+]2ccccc2)c2ccccc21,6,nt,88*,33,8
COc1cc(-c2cc(NC(C)=O)c3ncc(-c4ccccc4)n3c2)cc(OC)c1OC,70*,nt,nt,nt,nt
C/C(=N\Nc1ccc(Cl)c(C(=O)O)c1)c1cccc2ccccc12,0,-8,15,-2,-3
COc1ccc(-n2nnnc2SCc2nc3ccccc3s2)cc1,-28,93*,10,6,1
CC1Sc2ccc(C(=O)Nc3ccc(S(=O)(=O)N(C)C)cc3)cc2NC1=O (stereo not given),13,98*,nt,4,nt
O=C(COC(=O)c1ncc(Cl)c(Cl)c1Cl)NC(=O)c1ccccc1,0,16,nt,-19,nt
Cc1cc(OCC(=O)N(C(C)C)C(C)C)cc(C)c1Br,0,nt,-37,16,-5
Cc1n[nH]c(=O)c2c(NC(=O)CSc3nn(-c4ccc(F)cc4)c(=S)s3)oc(C)c12,-1,99*,nt,0,nt
C=CCNCCOCCOc1ccc(C)cc1Br,9,-2,7,-31,4
Cc1ccc(NC(=O)COC(=O)c2ccc(-n3nc(C)cc3C)cc2)c(F)c1,-12,-9,nt,5,nt
CCCCNC(=O)C1(C)CCCCN1C(=O)c1ccc2ccccc2n1 (stereo not given),-3,nt,nt,nt,nt
C=CCn1c(N)c(C(=O)N2CCOCC2)sc1=S,-1,99*,-25,11,-1
O=C(c1ccc2c(=O)n(Cc3ccco3)c(=S)[nH]c2c1)N1CCN(Cc2ccccc2)CC1,4,5,39,3,3
Nc1ncnc2c1ncn2[C@@H]1O[C@H](C(=O)N2CCN(Cc3ccccn3)CC2)[C@@H](O)[C@H]1O,-1,nt,nt,nt,nt
CCC(Oc1ccccc1)C(=O)Nc1ccccc1C(=O)N1CCCCC1 (stereo not given),50*,17,27,5,-3
CC(C)Oc1ccc(Cc2cnc(=S)[nH]c2N)cc1,5,1,13,38,31*
Cc1cc2cc(CNC(=O)C3CCCC3)ccc2n1C,8,97*,8,9,nt
O=C(N/N=C/c1cc([N+](=O)[O-])ccc1O)C1C2CCCCC21 (stereo not given),nt,-6,50,nt,-6
CCc1cc(-c2n[nH]c(=S)n2C(C)c2ccccc2)cs1 (stereo not given),-5,94*,50,26,-2
CN1CCCC(CN2c3ccccc3Sc3ccccc32)C1 (stereo not given),21,99*,-6,15,10
C(=C\c1ccccc1)/CN1CCN(C(CCc2ccccc2)c2nnnn2C2CCCCC2)CC1 (stereo not given),-8,nt,nt,nt,nt
CCOC(=O)c1c(SCC(=O)Nc2nc(C)cs2)nc(=O)[nH]c1C,-2,99*,36,-24,-8
O=S(=O)(c1cccc(-c2nnc(SCc3nc4ccccc4s3)o2)c1)N1CCOCC1,-8,98*,30,21,-2
SMILES,H9c2 protect,ALR inh,PHOSPHO1 block,PfGluPho inh,PfM18AAP inh
N#C/C(=C\c1ccc(O)c(O)c1)C(=O)c1ccc(O)c(O)c1,64*,100*,nt,-16,nt
Cc1ccc(C)c(-n2c(-c3ccc4c(c3)OCO4)n[nH]c2=S)c1,2,83*,96*,32,3
COCCn1c(C)cc(C(=O)COC(=O)c2ccc3c(c2)NC(=O)CS3)c1C,2,98*,-5,19,7
O=C(CNc1ccc2ccccc2c1)NNC1=NCCC1,-5,84*,-18,-2,19
O=C(CSc1nnc(NC(=O)c2ccccc2F)s1)NC1CC1,0,2,-2,11,2
Nc1nc(SCC(=O)NCCCO)nc2sc3c(c12)CCC3,5,4,5,8,19
COC(=O)Nc1ccc(S(=O)(=O)Nc2ccc(C)cc2)cc1,nt,nt,11,nt,5
Cc1ccc(C(=O)Nc2ccnc(-c3cccnc3)n2)cc1,20,-3,16,9,3
Fc1ccc(CSc2ccc3nnc(-c4cccnc4)n3n2)cc1,80*,-7,36,10,-2
Clc1ccc(N/N=C/c2cccnc2)cc1,-7,99*,-18,28,4
CC(C)Cc1ccc(-c2ccc3nccn3c2)cc1,-14,nt,nt,nt,nt
O=C(CSc1ccc(-c2ccco2)nn1)c1ccccc1,-4,98*,-1,25,-19
CC(=O)Nc1ccc(-c2ccnc3c2CC(C)(C(=O)Nc2cccc(OC(F)(F)F)c2)O3)cc1 (stereo not given),5,nt,nt,nt,nt
CN1CCN(NC(=O)CN2C(=O)/C(=C/c3c(Cl)cccc3Cl)SC2=S)CC1,14,nt,24,-17,15
Cc1cccc(NC(=O)CC2SC(=O)N(c3ccccc3)C2=O)c1 (stereo not given),5,98*,16,19,5
COc1ccc(C(=O)Nc2nc3c(s2)CCCC3)cc1S(=O)(=O)N1CCCc2ccccc21,-10,-3,-5,7,-1
COc1ccc(-c2cn3cccnc3n2)cc1NC(=O)C(C)Oc1ccccc1 (stereo not given),21,8,36,5,3
O=C(Cn1cc(C(F)(F)F)ccc1=O)OCC(=O)c1ccc[nH]1,7,0,nt,-9,nt
CN(CC1COc2ccccc2O1)C(=O)c1cccc(S(=O)(=O)N2CCCC2)c1 (stereo not given),-6,-9,nt,-20,nt
Cn1c(-c2ccccc2)cnc1NCc1cccc([N+](=O)[O-])c1,15,43,39,22,13
O=C(CNC(=O)c1ccccc1)N/N=C/c1cc(Br)ccc1O,59*,-2,9,-44,5
CC(C)C(=O)Nc1sc2c(c1-c1nc3ccccc3[nH]1)CCCC2,1,14,104*,29,5
CCC(O)CC(C(=O)NNc1ccccc1)C(=O)NNc1ccccc1 (stereo not given),2,99*,-26,5,10
O=C(O)c1cc(N/N=C/c2ccc3c(c2)OCCO3)ccc1Cl,0,93*,-15,4,5
Cc1nn(-c2ccccc2)c(N2CCCC2)c1/C=N/n1cnc2scc(-c3ccccc3)c2c1=O,62*,-3,-80,-5,5
COc1ccc(NC2=NCCCCC2)cc1,4,-4,-18,-17,-21
Cc1ccc(NC(=O)c2cccs2)cc1,-14,-4,5,13,2
O=C(O)CCC(=O)NNc1nc(-c2ccccc2)c2cc(Cl)ccc2n1,14,61,23,-19,30*
